Only some compounds are listed: those with a hit (about 5.4% of all), similar ones and a draw of the others.
DAX1 inh – inhibits human nuclear receptor DAX1; HEK293 Gal4-DAX1 luciferase reporter, luminescence; 340,000 compounds, 0.99% hits; AID 504766; inhibition, % at 6.75 µM;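 active = inhibition above the mean over all tested compounds plus 3 SD, cut at about 4.2% in these data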;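 note: 0% = DAX1-transfected cells with DMSO and 100% = empty-vector control cells with DMSO; inhibition shows as a rise in luminescence from relieved DAX1 repression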
Target sequence (P51843 207-470 limits assumed): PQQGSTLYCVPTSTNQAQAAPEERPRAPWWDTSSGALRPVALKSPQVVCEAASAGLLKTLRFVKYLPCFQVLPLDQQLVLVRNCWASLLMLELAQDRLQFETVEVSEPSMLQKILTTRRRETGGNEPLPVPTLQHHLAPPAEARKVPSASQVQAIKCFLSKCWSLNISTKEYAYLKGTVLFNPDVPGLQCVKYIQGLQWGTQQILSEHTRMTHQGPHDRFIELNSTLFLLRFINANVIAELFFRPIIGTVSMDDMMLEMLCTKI
AHR act – activates the human aryl hydrocarbon receptor; P35869; AHR-responsive luciferase reporter cells, luminescence; activation, % at 5 µM; 320,000 compounds, 2.5% hits; in the data active = activation above about 47%;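 note: 0% = vehicle wells and 100% = reference agonist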
FXN GAA850 act – increases GAA850 frataxin promoter reporter activity | activation, % at 6 µM | HEK293 lucGAA850 FXN promoter luciferase reporter, 24 h; percent of 10 µM SAHA response | 360,000 compounds, 0.56% hits;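 active = activation above the average of all compounds screened plus 3 SD, cutoff fixed separately per campaign, cut at about 7.5% in these data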;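 note: 0% = DMSO wells and 100% = 10 µM SAHA wells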
HSF-1 act – increases HSF-1 driven luciferase reporter signal; AID 504408; NIH3T3-HGL HSF-1 luciferase reporter, MG132, 8 h; 100% = twice DMSO control signal; activation, % at 9 µM; 300,000 compounds, 1.7% hits;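 active = mean replicate activation of at least 50% with a set share of replicates each reaching 50%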;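 note: 0% = median of the neutral control wells and 100% = twice that signal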
HSF1 inh – HSF1 inhibition. NIH3T3-HGL HSE-luciferase, MG132-induced, luminescence 8 h; stronger effect = lower value. activity change, negative = inhibition, % at 7.5 µM (by protocol). 300,000 compounds, 0.77% hits. AID 2098;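 active = more than half of replicate wells show activity change below -50%, luminescence cut by over half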;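 note: luciferase reports HSF-1 transcriptional activity via heat shock element; 0% = median of DMSO wells and -100% = zero luminescence signal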
* marks the source's active call; other numbers are inactive results; ? = inconclusive; . = no result shown.

SMILES	DAX1 inh	AHR act	FXN GAA850 act	HSF-1 act	HSF1 inh
O=C1NC(c2cccnc2)Nc2sc3c(c21)CCCC3 (centres undefined)	1	56*	4	28	21
CN(C)C1C(=O)C(C(N)=O)=C(O)C2(O)C(=O)C3=C(O)c4c(O)cccc4C(C)(O)C3CC12 (centres undefined)	2	-4	17*	-29	-5
O=c1[nH]c(O)c(N=Nc2ccc(S(=O)(=O)N3CCOCC3)cc2)c(=O)[nH]1	0	-1	0	9	5
O=c1c2ccccc2[nH]c(=S)n1-c1ccc(Br)cc1	-1	3	0	-22	-10
CC1C(=O)CC2(C(C)C)CC12 (centres undefined)	.	.	0	.	.
CC(=O)OC1(c2ccccc2)CCN(C)CC1(C)C (centres undefined)	0	-1	-1	-2	-1
c1cncc(CNCCN2CCNCC2)c1	-2	.	1	.	.
CC(Cc1ccccc1)NC(=O)C(c1ccc(N)cc1)c1ccc(N)cc1 (centres undefined)	0	0	1	?	19
O=c1[nH]c(=S)[nH]c(O)c1N=Nc1ccc(OC(F)F)cc1	4.4*	2	4	27	22
CCOC(=O)c1c(C)n(Cc2ccc3c(c2)OCO3)c2ccc(O)cc12	0	7	1	62*	40
O=C(Nc1ccccc1)c1c(O)c2c(n(Cc3ccco3)c1=O)CCCC2	4.3*	5	2	-1	10
O=C1NC(=O)N(Cc2ccc(F)cc2)C(=O)/C1=C\C=C\c1ccco1	2	1	7	82*	43
CCCCCCCCN=Cc1c(O)[nH]c(=O)[nH]c1=O	.	2	1	-5	-5
COc1ccc(OC)c(N=Cc2c(O)n(Cc3ccccc3)c(=S)[nH]c2=O)c1	0	2	2	4	4
CNC(=S)N(C)CCc1cc2c(c(OC)c1/C=C1/C(=O)NC(=O)N(C)C1=O)OCO2	2	1	2	6	-1
CC(=O)OCC12CC(OC(=O)CC(C)C)C(C)=CC1OC1C(O)C(OC(C)=O)C2(C)C12CO2 (centres undefined)	-7	.	-15	.	.
O=C(c1ccccc1)C(Cc1ccccc1)N1CCOCC1 (centres undefined)	2	.	2	.	.
CC1OC(OC2C=C3CCC4C(CCC5(C)C(c6ccc(=O)oc6)CCC45O)C3(C)CC2)C(O)C(OC2OC(CO)C(O)C(O)C2O)C1O (centres undefined)	-6	.	-15	.	.
CCNC(=S)N(C)CCc1cc2c(c(OC)c1C=C1C(=O)N(C)C(=O)N(C)C1=O)OCO2	.	7	0	-88	-85*
Cc1cccc(N=Cc2c(O)n(-c3ccccc3C)c(=O)[nH]c2=O)c1	1	1	-1	.	.
O=c1[nH]c(O)c(N=Nc2ccc3c(c2)OCCO3)c(=O)[nH]1	-1	10	-14	-67	-62*
O=C(C1CCCCC1)N1Cc2ccccc2-n2nncc2C1	1	.	0	.	.
C[C@H](CO)N1C[C@H](C)[C@@H](CN(C)C(=O)Oc2ccc3ccccc3c2)OCc2cn(nn2)CCCC1=O	-1	.	1	.	.
O=c1[nH]c(=S)[nH]c(O)c1N=Nc1ccc2c(c1)OCCO2	-1	16	4	73*	46
CCN1CCN(c2ncnc3ccc(Br)cc23)CC1	4.4*	1	-6	-14	-19
SMILES	DAX1 inh	AHR act	FXN GAA850 act	HSF-1 act	HSF1 inh
COC(=O)c1c(C)n(Cc2ccc3c(c2)OCO3)c2ccc(O)cc12	-1	0	0	21	10
COC(=O)C[C@]1(C(=O)OC)CN(C#N)N(c2ccc(Cl)cc2)C12c1ccccc1-c1ccccc12	-6	-7	-15	-94	-94*
O=C1NC(=O)C(Cc2ccccc2)(Cc2ccccc2)C(=O)N1	1	.	0	.	.
COc1ccc(CCNCc2ccc(Br)cc2)cc1OC	1	0	-1	51*	22
CC(C)(C)NC(=S)N1Cc2ccccc2-n2nncc2C1	0	.	-2	.	.
CC(=O)N1Cc2cnnn2-c2ccccc2C1C#N (centres undefined)	3	.	-1	.	.
O=C1NC2C(O)C(O)C(O)C(O)C2c2cc3c(c(O)c21)OCO3 (centres undefined)	-7	.	-15	89*	89*
CC(=O)c1ccccc1NC(=O)C1C2CCC(O2)C1C(=O)O (centres undefined)	.	2	.	68*	38
C#C[C@]1(O)CCC2C3C(=O)C=C4C(Cl)=CCC[C@]4(C)C3CC[C@@]21C (some centres undefined)	-1	.	-1	.	.
CCN1C(=O)CC(=O)N(CC)C1=S	2	.	1	.	.
N#Cc1ccc(NC(=S)N2Cc3ccccc3-n3nncc3C2)cc1	0	.	-1	.	.
Cc1cc(C(=O)N=Nc2c(O)n(C)c3ccccc23)c(C)o1	1	24	4	80*	31
Cc1ccc(-n2c(O)c(C=NCc3ccccn3)c(=O)[nH]c2=S)cc1	5.1*	0	-1	-5	2
O=c1[nH]c(=S)n(-c2ccccc2)c(O)c1C=NCc1ccccn1	.	-2	0	5	2
CC[N+](C)(CC)CCCCOc1ccc2c(c1)C(=O)c1cc(OCCCC[N+](C)(CC)CC)ccc1-2	5.5*	4	1	5	-4
CN1C(=O)C(=Cc2sc(=O)n(-c3ccccc3)c2N2CCCCC2)C(=O)N(C)C1=O	-1	.	1	67*	27
C=CCn1c(O)c(C=NCCN2CCNCC2)c(=O)[nH]c1=O	1	-2	-3	-8	-4
CNC(=O)O/N=C(\C)Cc1nnn(-c2cc(C)on2)n1	5.1*	0	0	4	-1
CN1CCc2nc3sc(C(=O)NC4CC4)c(N)c3cc2C1	0	55*	2	0	6
CN(C)[C@@H]1C(=O)C(C(N)=O)=C(O)[C@@]2(O)C(=O)C3=C(O)c4c(O)cccc4[C@@](C)(O)[C@H]3C[C@@H]12	.	-2	.	-5	-4
C[C@H](CO)N1C[C@H](C)[C@H](CN(C)C(=O)Oc2ccccc2)OCc2cnnn2CCCC1=O	1	.	1	.	.
NC(Cc1ccc(O)cc1)C(=O)NN=Cc1ccc(N(CCCl)CCCl)cc1 (centres undefined)	1	.	-4	.	.
CN[C@H]1C[C@H]2O[C@@](C)([C@H]1OC)n1c3ccccc3c3c4c(c5c6ccccc6n2c5c31)C(=O)NC4	.	-12	.	-88	-85*
CCOP(=O)(OCC)C1(C(=O)O)CCCC1	5.1*	-3	0	-13	-19
O=C(CN1CCCCC1)c1cccc(Br)c1	1	-1	-1	29	11
COc1cc(OC)c2c(c1)OCC1CON(C)C21 (centres undefined)	3	-2	1	-81	-78*
O=c1[nH]c(=O)n(Cc2ccccc2)c(O)c1C=NCCN1CCNCC1	0	2	3	-89	-85*
c1ccc(C2(NC3=NCCO3)CCCCC2)cc1	-1	.	0	.	.
O=[N+]([O-])c1ccc(NCc2ccc(Cl)cc2)c2ccncc12	0	65*	-1	-7	11
